Screening data from PubChem BioAssay.
This is a sample that favours compounds with a hit; in the whole collection about 3.5% have one here.
GPR151 ag: human GPR151 activation; activation, % at 11.2 µM; PathHunter beta-arrestin GPR151 cells, luminescence; AID 1508602; actives 1% (n = 650,000); in the data active means activation above about 4.9%
Target sequence (Q8TDV0 whole entry, looked up): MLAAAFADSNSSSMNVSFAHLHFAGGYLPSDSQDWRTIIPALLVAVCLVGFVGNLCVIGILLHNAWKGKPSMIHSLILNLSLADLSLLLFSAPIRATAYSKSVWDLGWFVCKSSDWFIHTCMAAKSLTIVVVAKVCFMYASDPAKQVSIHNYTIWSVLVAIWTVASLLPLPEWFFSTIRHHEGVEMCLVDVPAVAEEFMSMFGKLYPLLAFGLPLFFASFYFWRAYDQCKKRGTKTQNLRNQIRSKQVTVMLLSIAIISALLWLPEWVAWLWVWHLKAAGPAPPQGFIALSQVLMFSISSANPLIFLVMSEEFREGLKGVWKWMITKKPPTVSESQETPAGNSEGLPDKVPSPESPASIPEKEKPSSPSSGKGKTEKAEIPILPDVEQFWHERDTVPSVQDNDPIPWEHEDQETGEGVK
MITF primary: human MITF inhibition, primary screen; actives 0.91% (n = 650,000); O75030; AlphaScreen MITF homodimerization, bead proximity signal; inhibition, % at 2.6 µM; in the data active means inhibition above about 50%
FBW7 activator: human FBW7 E3 ligase activation, primary screen | actives 0.13% (n = 650,000) | Q969H0 | AID 1259310 | AlphaScreen FBW7–phospho-cyclin E peptide binding, activator screen | normalized activity (activation), % at 26.1 µM; in the data active means normalized activity above about 1.9%;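 further: purified mutant Fbw7 with reduced substrate affinity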
TEAD-YAP inh: TEAD-YAP interaction inhibition. HEK-TIYL cells, TEAD-Gal4/YAP UAS-luciferase luminescence. inhibition, % at 9.12 µM. actives 1.4% (n = 640,000). AID 1259422; in the data active means inhibition above about 32%
GPR151 confirm: confirmation of human GPR151 activators | shares compounds with GPR151 ag | GPR151 PathHunter beta-arrestin cells, luminescence, 90 min; % of EA-reagent control over plate median | activation, % at 11.2 µM | 6,700 tested, under 10 active | AID 1508609;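 active means mean percent activation across replicates above the confirmation screen cutoff of 4.91%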
GPR119 ag: counter-screen for GPR151 activators: effect on human GPR119; shares compounds with GPR151 ag; actives 0.3% (n = 6,700); AID 1508611; activation, % at 11.2 µM; GPR119 PathHunter beta-arrestin cells, luminescence, 90 min; 0 = compound-well median, 100 = enzyme-acceptor control;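 active means mean percent activation in the counterscreen above 29.09%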;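 further: counterscreen on off-target GPR119 to flag nonselective hits from the GPR151 activator screen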
Of the large screens only hits and unclear results are named; the others gave an inactive call (follow-up assays come after a bar, where shown).

O=C(Nc1ccc(Br)cn1)c1ccc(N2CCCCC2)c([N+](=O)[O-])c1	GPR151 ag 6.5 | GPR151 confirm inactive | GPR119 ag inactive
O=c1c2c3c(sc2nc2c4ccccc4c(Cl)nn12)CCCCC3	none
COc1cc(-c2nn(CN3CC(C)OC(C)C3)c(=S)o2)cc(OC)c1OC (stereo not drawn)	none
CCOc1ccc(Br)cc1/C=N\NC(=O)c1cc(C)[nH]n1	GPR151 ag 7.1 | GPR151 confirm inactive | GPR119 ag inactive
Fc1ccc(-c2cc(NCCCn3ccnc3)nc(-c3ccncc3)n2)cc1	none
CC1(C)CC(NC(=O)COc2ccccc2)CC(C)(CNC(=O)COc2ccccc2)C1 (stereo not drawn)	GPR151 ag 5.4 | GPR151 confirm inactive | GPR119 ag inactive
CCOCCn1c(=O)c2c(nc3n(-c4ccc(OCC)cc4)c(C)cn23)n(C)c1=O	none
Cc1ccsc1/C=C1\SC(=N)N(c2ccc(F)cc2)C1=O	GPR151 ag 23 | GPR151 confirm inactive | GPR119 ag inactive
O=C(NCCCN1CCOCC1)c1ccc2c(c1)NC(=O)C(CSCc1ccc(Cl)cc1)N2 (stereo not drawn)	none
CCC(=O)N1c2c(C)cc(C)cc2-c2c(ssc2=S)C1(C)C	none
c1ccc(Nc2ncnc3nc(N4CCc5ccccc5C4)[nH]c23)cc1	GPR151 ag 6.0 | GPR151 confirm inactive | GPR119 ag inactive
COc1ccc(Br)cc1S(=O)(=O)Nc1ccccc1C	none
CCn1nc(C(=O)N(CC2CCCO2)c2nc3ccc(C)cc3s2)cc1C (stereo not drawn)	none
Cc1ccc(NC(=O)CNC(=O)c2c[nH]c3ccccc23)cc1F	GPR151 ag 5.7 | GPR151 confirm inactive | GPR119 ag inactive
CCC(C)NC(=O)c1ccc2nc(NC(=O)c3ccc([N+](=O)[O-])cc3)sc2c1 (stereo not drawn)	GPR151 ag 8.8 | GPR151 confirm inactive | GPR119 ag inactive
CCOC(=O)N1CCC(NC(=O)C(NC(=O)C2CCC(C)CC2)C(C)C)CC1 (stereo not drawn)	none
O=C1N=C(N2CCCC2C(=O)O)S/C1=C\c1ccco1 (stereo not drawn)	GPR151 ag 11 | GPR151 confirm inactive | GPR119 ag inactive
COc1ccc(NC(=O)C2C3CCC(C3=C(C)C)C2C(=O)O)cc1 (stereo not drawn)	GPR151 ag 5.5 | GPR151 confirm inactive | GPR119 ag inactive
COc1ccccc1OCC(=O)N/N=C/c1ccc([N+](=O)[O-])cc1	none
NC(=O)c1cc(-c2ccc3c(c2)OCO3)no1	GPR151 ag 5.7 | GPR151 confirm inactive | GPR119 ag inactive
O=C1CC(NC(=O)N2CCCc3ccccc32)CN1c1ccc(F)cc1 (stereo not drawn)	none
COc1ccc(CCNc2nc(N3CCCC3)nc(N3CCCC3)n2)cc1OC	GPR151 ag 5.1 | GPR151 confirm inactive | GPR119 ag inactive
CCC(C)c1ccccc1NC(=S)NC(C)=O (stereo not drawn)	GPR151 ag 31 | GPR151 confirm inactive | GPR119 ag inactive
CC(=O)OC1c2cc(C)ccc2NC(c2ccc(Cl)cc2)C1(C)C (stereo not drawn)	none
CCOc1ccc(C(=O)NC(=S)Nc2ccc(Cc3ccncc3)cc2)cc1	none
COc1ccc(OC)c(-c2nc(Nc3ccccc3F)sc2CC(=O)O)c1	none
CCC(=O)N1CCc2cc(S(=O)(=O)NC(C)(C)C)ccc21	none
COc1ccc(NC(=O)Cn2c(=O)oc3cc(S(=O)(=O)N4CCCC4)ccc32)cc1	GPR151 ag 5.0 | GPR151 confirm inactive | GPR119 ag inactive
O=C(Nc1ccc(Oc2ccc(Cl)cc2)cc1)C1CCCN1C(=O)OCc1ccccc1 (stereo not drawn)	GPR151 ag 5.5 | GPR151 confirm inactive | GPR119 ag inactive
CCOC(=O)CNC(=O)/C(=C\c1ccc(F)cc1)NC(=O)c1ccco1	none
Cc1cc(-c2ccccc2)n(-c2cc(Nc3ccccc3)ncn2)n1	GPR151 ag 5.1 | GPR151 confirm inactive | GPR119 ag inactive
COc1ccc(CC(=O)Nc2ccc(N(C)C)c3ccccc23)cc1	GPR151 ag 5.6 | GPR151 confirm inactive | GPR119 ag inactive
O=C(Nc1ccc2nc(C3CCCCC3)[nH]c2c1)C12CC3CC(CC(C3)C1)C2	none
